Out of some 360,000 compounds screened, about 1,100 (0.31%) were called active. Rule as the data show it: active = activity change below about -80%; inconclusive = mostly about -51% to -80%; inactive = weaker than that. What follows is part of a selection rich in actives, with near analogues and random picks from the rest.
% is scaled to controls: 0 for no effect and ±100 for the full control effect.

This assay deals with RAC-alpha serine/threonine-protein kinase (Homo sapiens) (UniProt P31749). The assay can be described thus: HTS Assay for Inhibitors of Akt Phophorylation: Primary Screen. The settings on record: Neuro2A IGF-stimulated pAkt S473 HTRF, 20 min; at 50 µM, hits give low values. The text has this: The serine/threonine protein kinase Akt (protein kinase B) regulates various cellular processes, including cell survival, growth, proliferation, migration and differentiation. It has been well established that Akt is activated through two essential steps involving membrane translocation and phosphorylation. Cytosolic Akt is recruited to the plasma membrane via the interaction between the PH domain and membrane PIP3 produced by phosphoinositide-3 kinase (PI3K) upon growth factor receptor stimulation. The membrane-Akt interaction results in conformational changes of Akt, enabling its activation through phosphorylation at T308 in the kinase domain and at S473 in the C-terminal hydrophobic motif by PDK1 and mTOR-rictor complex (mTORC2), respectively. […] These findings indicate that S473 phosphorylation, as an important modulator of Akt activation, may be a valuable drug target for cell growth, survival, proliferation and differentiation. These inhibitors also may have significant therapeutic potential with fewer side effects, especially for the conditions involving hyperactive Akt signaling, such as cancer and Alzheimer's disease.
To this end, a miniaturized assay was developed to be screened against the Molecular Libraries Small Molecule Repository (MLSMR).
NIH Chemical Genomics Center [NCGC]
NIH Molecular Libraries Probe Centers Network [MLPCN]
Assay Submitter (PI): Hee-Yong Kim, National Institute on Alcohol Abuse and Alcoholism
3 uL of Neuro2A cell suspension in DMEM containing 0.5% FBS and […] antibiotics mix was plated in a white solid bottom tissue culture-treated 1536-well plate (Greiner Bio-One, Monroe, NC) at 4,500 cells per well and incubated overnight at 37 deg C. 23 nL/well of compound solutions in DMSO was added with Pintool transfer (Kalypsis, San Diego, CA) at single […] final concentration. Then, the cells were stimulated with 1.5 uL of IGF (6 nM final concentration) and incubated at 37 deg C for 20 min. The reaction was terminated by the addition of 1.5 uL blocking reagent mixed with lysis buffer (1:25 correspondingly) provided with HTRF(R) Phospho Akt (Ser473) kit (Cisbio US, Bedford, MA), with following incubation for 50 min at ambient temperature. The detection HTRF conjugates from the kit were prepared according to the protocol, pre-mixed 1:1 prior to dispensing, and 2 uL/well was added with BioRAPTR FRD dispenser (Beckman Coulter). The assay plates were incubated for 24 hours at ambient temperature, and the HTRF fluorescence was measured using Envision plate reader (PerkinElmer) with excitation at 330nm, emission at 615nm (Eu(3)-Cryptate donor signal) and 665nm (d2 acceptor signal). The ratio of […] was calculated for each well.
A general note: Time-resolved FRET reads energy transfer from a long-lived donor to a nearby acceptor.
In the case of `CCOc1ccc(NC(=O)CCS(=O)(=O)c2cccc3nsnc23)cc1`, the activity change result is “inactive”.
As for `Cc1ccc(OCc2nc(C#N)c(N3CCCC3)o2)cc1`, the figure is -113% (active); as for `COc1ccc(-c2cc3c(c4c2ccn4C)C2CCC3C2)cn1` (stereo not given), “inactive”.
Then `O=C(COC(=O)c1cc([N+](=O)[O-])ccc1NCc1ccccc1)NC1CCCCC1`, with “inactive”.
Consider `O=C(C(=O)N1CCC(c2ccccc2)CC1)c1ccccc1`, for which the activity change result is “inactive”.
As for `Cc1ccc(S(=O)(=O)N2CC3C(=O)C[C@@H](c4ccccc4Cl)N(S(=O)(=O)c4ccc(C)cc4)C3CC2c2ccccc2)cc1` (stereo not given in full), the entry is “inactive”; as for `COc1ccc(-n2ncc3c(N4CCc5ccccc54)ncnc32)cc1`, -95.4% (active); as for `CCc1ccc2c(c1)cc(CN(C(=S)Nc1ccccc1Cl)C1CC1)c1nnnn12`, -83.6% (active).
As for `CCOC(=O)[C@]12CCCC=C1N(CCC1=CCCCC1)C(=O)[C@H](CC(=O)NCCCCc1ccccc1)C2`, the entry is “inactive”; as for `Cc1cccc(NC(=O)CSc2nc3c(c(=O)[nH]2)CCCC3)c1C`, “inactive”; as for `CCOCCn1c(-c2ccccc2)nc2ccccc21`, “inactive”.
Turning to `CN(C(=O)C1CCN(c2ncnc3c2nc2n3CCCCC2)CC1)C1CCCCC1`, the activity change result is “inactive”.
On to `CSc1nc2c(c(=O)[nH]1)C(c1cccc(Cl)c1Cl)CC(=O)N2` (stereo not given), for which the activity change result was “inactive”.
Turning to `CC(=O)OCc1cc2cc(C)ccc2[nH]c1=O`, the activity change was -102% (active).
As for `CCOC(=O)[C@]12CCCC=C1N(CCC1=CCCCC1)C(=O)[C@H](CC(=O)N1CCN(C(=O)c3ccco3)CC1)C2`, the entry is “inactive”; as for `CCOC(=O)[C@]12CCCC=C1N(CCC1=CCCCC1)C(=O)[C@H](CC(=O)NCCCOC)C2`, “inactive”; as for `CSc1ccc(-c2c(C#N)c(N)nc3c2c(C)nn3-c2ccccc2)cc1`, -83.6% (active).
Then `NNC(=O)CSc1nnc(-c2ccccc2)n1-c1ccccc1`, with “inactive”; and `N#Cc1ccc(C(C(=O)NCc2ccccc2)n2c(=O)c(-c3ccco3)nc3ccccc32)cc1` (stereo not given), with “inactive”; and `Cc1cn(C)c(=O)n(C)c1=O`, with “inactive”.
Then `CC(=O)NS(=O)(=O)c1ccc(NC(=O)/C=C/c2ccccc2Cl)cc1`, with “inactive”; and `Cc1ccc2c(c1)N(C(=O)CCC(=O)N1CCc3ccccc3C1)CCO2`, with -105% (active); and `Cc1cccc2cc(CN(Cc3nnnn3Cc3ccccc3)C3CCCC3)c(=O)[nH]c12`, with “inactive”.
In the case of `COCCNC(=O)Cn1cc(C(=O)c2cccs2)c2ccccc21`, the activity change is -3.12% (inactive).
As for `CCC(C(=O)NCc1ccccc1)n1c(Cc2cc(F)cc(F)c2)nc2ccccc21` (stereo not given), the entry is “inactive”; as for `COc1c(Br)cc2c(C)c(C(=O)N3CCOCC3)oc2c1Br`, -114% (active).
Regarding `CCCCCc1c(Cc2ccccc2)ncn1CCc1ccccc1OC`, the activity change result is “inactive”.
As for `COc1nc(Oc2ccc(=O)n(C)n2)nc(N(C)C)n1`, the figure is 6.07% (inactive); as for `CCn1cc(C(=O)NC2CCCCCC2)c(=O)c2cc(S(=O)(=O)N3CCCCC3)ccc21`, “inactive”.
As for `CCN(C(=O)CSc1ncnc2c1cnn2-c1ccccc1)C1CCS(=O)(=O)C1` (stereo not given), the entry is “inactive”.
As for `CCOC(=O)CSc1nnc(CNc2ccc(F)cc2)o1`, the entry is “inactive”; as for `Cc1noc(C)c1S(=O)(=O)N(CC(=O)NCc1ccc(Cl)cc1)c1ccc2c(c1)OCO2`, “inactive”; as for `CCn1cc(C(=O)NCC2CCCO2)c(=O)c2cc(S(=O)(=O)N3CCCCC3)ccc21` (stereo not given), -109% (active).
For the compound `CCCc1cc(=O)[nH]c(SCC(=O)Nc2sc3c(c2C#N)CCCC3)n1`, the activity change result is “inactive”.
In the case of `Cc1ccc(Cl)c(OCC(=O)N2CCc3ccccc3C2)c1`, the activity change result was “inactive”.
Then `CCOC(=O)[C@]12CCCC=C1N(CCC1=CCCCC1)C(=O)[C@H](CC(=O)N1CCCCC1)C2`, with “inactive”; and `Cc1ccc(F)cc1NC(=O)CSCc1c(C)noc1C`, with “inactive”; and `Cc1cccc(OCc2nnc(SCc3nc4cc(C(F)(F)F)ccc4c(=O)[nH]3)o2)c1`, with -3.13% (inactive).
For `Cc1ccc(N(Cc2ccccc2O)C(=O)c2ccccc2F)cc1`, the activity change result was “inactive”.
In the case of `CC(C)(C)NC(=O)C(c1ccncc1)N(C(=O)CNC(=O)c1ccco1)c1ccc2c(c1)OCO2` (stereo not given), the activity change is -97.2% (active).
As for `CCc1nc2sc3c(Cl)ncnc3c2c2c1CCCC2`, the activity change result is “inactive”.
Then `Cc1ccc(-c2c3c(=O)n(C)c(=O)n(C)c3cn2-n2cnnc2)cc1`, with -111% (active); and `CCCc1ccc(-c2csc(NC(=O)Cc3cccs3)n2)cc1`, with -105% (active); and `Cc1ccc(C(=O)NC2CCN(C(=O)Nc3ccc(F)cc3)CC2)cc1`, with “inactive”.
Then `COCc1cc(C)nc(SCC(=O)Nc2cccc(C)c2)c1C#N`, with “inactive”.
As for `Cc1ccc(N(C(=O)CNC(=O)c2ccco2)C(C(=O)NC2CCCC2)c2ccncc2)cc1` (stereo not given), the entry is “inactive”.
Take `CCc1c(Nc2ccccc2C)nc(N)[nH]c1=O`: the activity change result is “inactive”.
On to `Cc1nc2c(c(C)nn2-c2ccccc2)c(C)c1C`, for which the activity change entry was “inactive”.
As for `Cc1cccc(NC(=O)CSC(N)=O)c1C`, the figure is -113% (active); as for `Cc1nonc1NC(=O)CSc1nc2ccccc2cc1C#N`, “inactive”.
